Screening results: PubChem BioAssay, National Center for Advancing Translational Sciences (NCATS)
Fluorescein fluor – qHTS Assay for Spectroscopic Profiling in Fluorescein Spectral Region; Compound autofluorescence, 480/540 nm, fluorescein-equivalent; stronger effect = higher value; max fluorescein-equivalent concentration, M; 0.91% of 59,000 active; AID 593, 2007; in the data active = max fluorescein-equivalent concentration above about 10 nM; inconclusive = between about 1.1 nM and that limit
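In this qHTS profile, compound fluorescence was measured with a 480 nm/540 nm filter pair following a 15-min room-temperature incubation in 100 mM Tris (pH 8.0). A six-point fluorescein series on each plate served for normalization.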
TexasRed autofl – qHTS Assay for Spectroscopic Profiling in Texas Red Spectral Region. 0.06% of 59,000 active. max dye-equivalent concentration, M. Compound fluorescence, Texas Red channel, 547/618 nm; stronger effect = higher value; in the data active = max dye-equivalent concentration above about 10 nM; inconclusive = between about 1.1 nM and that limit
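Pin-transferred compounds and Texas Red standards go into 100 mM Tris buffer, pH 8.0. After 15 min at room temperature, plates are imaged with 547/618 nm filters. Each value is a dye-equivalent concentration derived from the per-plate dye curve.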
Rhodamine autofl – qHTS Assay for Spectroscopic Profiling in Rhodamine Spectral Region | Rhodamine-region fluorescence, 547/598 nm, Tris buffer; stronger effect = higher value | 0.05% of 59,000 active | max dye-equivalent concentration, M; in the data active = max dye-equivalent concentration above about 11 nM; inconclusive = between about 1.1 nM and that limit
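Compounds in 100 mM Tris buffer, pH 8.0, were incubated 15 min at room temperature, then read at 547 nm excitation and 598 nm emission. Fluorescence was normalized against a per-plate six-point rhodamine standard curve as dye-equivalent concentration.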
A488 autofl – qHTS Assay for Spectroscopic Profiling in A488 Spectral Region; max dye equivalency, M; 0.1% of 59,000 active; compound autofluorescence, A488 spectral region, dye equivalency; Compound Type: qHTS ECL - MLSMR
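Spectroscopic profiling in the A488 region: compounds in pH 8.0 Tris (100 mM), 15 min RT, CCD imaging with 480 nm excitation and 540 nm emission; responses normalized against A488 dye standards.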
Resorufin autofl – qHTS Assay for Spectroscopic Profiling in Resorufin Spectral Region. AID 588, 2007. Compound fluorescence, resorufin region 547/598 nm, buffer; stronger effect = higher value. 0.04% of 59,000 active. max dye-equivalent concentration, M
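Tris 100 mM pH 8.0; compound added, 15 min RT; CCD imager read, ex 547 nm/em 598 nm; signal normalized to resorufin standard curve (six concentrations per plate) as dye-equivalent concentration.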
An asterisk follows results filed as active; i = inactive; ? = inconclusive; ! = not confirmed by another sample. Most compounds without a hit are left out; they make up all but 0.9% or so of the library. Unless noted, the rule behind the calls is not given here.

SMILES	Fluorescein fluor	TexasRed autofl	Rhodamine autofl	A488 autofl	Resorufin autofl
CC(C)[C@H]1C(=O)N2CCC[C@H]2[C@]2(O)O[C@](NC(=O)[C@@H]3C=C4c5cccc6[nH]cc(c56)C[C@H]4N(C)C3)(C(C)C)C(=O)N12	5.3e-08M*	i	i	?	i
CCN(CC)C(=O)N[C@@H]1C[C@H]2c3cccc4[nH]cc(c34)C[C@@H]2N(C)C1	?	i	i	i	i
CC(=O)[C@@H]1CC[C@@H]2[C@H]3CC[C@H]4C[C@@H](O)CC[C@]4(C)[C@@H]3C(=O)C[C@]21C	?	i	i	i	i
COc1ccc2c3c([nH]c2c1)C(C)=NCC3	?	i	i	i	i
CC(C)[C@@]1(NC(=O)[C@@H]2C=C3c4cccc5[nH]cc(c45)C[C@H]3N(C)C2)O[C@@]2(O)[C@@H]3CCCN3C(=O)[C@H](Cc3ccccc3)N2C1=O	3.8e-08M*	i	i	?	i
CC(C)[C@@]1(NC(=O)[C@@H]2C[C@@H]3c4cccc5[nH]cc(c45)C[C@H]3N(C)C2)O[C@@]2(O)[C@@H]3CCCN3C(=O)[C@H](Cc3ccccc3)N2C1=O	?	i	i	i	i
CC[C@H](CO)NC(=O)[C@@H]1C=C2c3cccc4[nH]cc(c34)C[C@@H]2N(C)C1	2.7e-08M*	i	i	i	i
CC[C@H](CO)NC(=O)[C@H]1C=C2c3cccc4[nH]cc(c34)C[C@H]2N(C)C1	?	i	i	i	i
N[C@@H](Cc1cc(O)c(O)cc1O)C(=O)O	i	i	i	i	i
CC(C)[C@H]1C(=O)N2CCC[C@@H]2[C@]2(O)O[C@@](NC(=O)[C@H]3C=C4c5cccc6[nH]cc(c56)C[C@H]4N(C)C3)(C(C)C)C(=O)N12	2.7e-08M*	i	i	i	i
CC1=C[C@@H]2c3cccc4[nH]cc(c34)C[C@H]2N(C)C1	5.9e-08M*	i	i	?	i
CC1=NCCc2c1[nH]c1cc(O)ccc21	2.1e-07M*	i	?	4.5e-07M*!	i
N#CC(C#N)=Cc1cc(O)c(O)c(O)c1	4.4e-08M*	i	i	?	i
CCCC[N+]1(C)[C@@H]2CC(OC(=O)[C@@H](CO)c3ccccc3)C[C@H]1[C@H]1O[C@H]12 (stereo not given in full)	?	i	i	i	i
O=C(O)c1ccccc1-c1c2cc(Br)c(=O)cc-2oc2[c]([Hg])c(O)c(Br)cc12	1.7e-05M*	1.5e-08M*	3.8e-07M*	7.8e-07M*	2.9e-07M*
COc1cc2c(cc1OC)[C@@]13CCN4C=C5CCO[C@H]6CC(=O)N2[C@@H]1[C@@H]6[C@H]5C[C@H]43	?	i	i	i	i
COc1cc2c(cc1OC)-c1c(O)c(OC)cc3c1[C@@H](C2)N(C)CC3	i	i	i	i	i
N#C/C(=C\c1ccc(O)c(O)c1)C(N)=S	2.5e-08M*	?	i	i	i
CN1C[C@@H](CNC(=O)OCc2ccccc2)C[C@H]2c3cccc4c3c(cn4C)C[C@@H]21	3.9e-08M*	i	i	?	i
CN1C[C@H](CO)C=C2c3cccc4[nH]cc(c34)C[C@H]21	1.5e-08M*	i	i	i	i
O=C(Cn1ncc2c3ccccc3n(Cc3cccc(Cl)c3)c2c1=O)N1CCC2(CC1)OCCO2	2.5e-08M*	?	i	?	i
CC(C)[C@]1(NC(=O)[C@H]2C=C3c4cccc5[nH]cc(c45)C[C@H]3N(C)C2)O[C@@]2(O)[C@H]3CCCN3C(=O)[C@H](Cc3ccccc3)N2C1=O	?	i	i	i	i
CC(=O)[C@@H]1CC[C@H]2[C@H]3CC[C@H]4C[C@@H](O)CC[C@]4(C)[C@@H]3CC[C@]12C	?	i	i	i	i
CCCCCCCCCCCCCC(=O)O[C@H]1[C@@H](C)[C@@]2(O)[C@@H](C=C(CO)C[C@]3(O)C(=O)C(C)=C[C@@H]23)C2C(C)(C)[C@]21OC(C)=O (stereo not given in full)	i	i	i	i	i
